High-throughput results as filed in PubChem.
aSyn rescue: qHTS of alpha-syn Inhibitors; Yeast expressing alpha-synuclein, growth rescue, BacTiter-Glo, 24 h; Potency, µM (titrated, usually from 46.1 µM), actives largely listed as activators; actives 0.14% (n = 370,000); AID 652106, 2013; note: nearly all actives have a fitted effect of over 65% in size
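Galactose-induced alpha-syn yeast (OD600=0.02, raffinose-pregrown) + pinned cpd, 24 hr, 30 deg C; growth by BacTiter-Glo luminescence. Growth restoration scores as activation.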
TDP43 rescue: qHTS of TDP-43 Inhibitors | Potency, µM (doses to about 46.1 µM), hits mostly activators | actives 1.8% (n = 410,000) | TDP-43 expressing yeast growth rescue, BacTiter-Glo, 24 h | AID 652104, 2013; note: nearly all actives have a fitted effect of over 50% in size
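Cell-based yeast growth screen: TDP-43 expression induced in galactose, inoculum OD600=0.02 after raffinose pregrowth to mid-log. Read-out BacTiter-Glo luminescence at 24 hr, 30 deg C; inhibition of toxicity seen as signal increase.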
Abeta yeast res: qHTS for compounds that reverse cellular toxicity of Amyloid beta (A-beta) peptide in yeast: Primary Screen; yeast expressing A-beta42, growth rescue, OD600, 48 h; response scale: 0% DMSO, 100% iron-clioquinol control; Potency, µM (doses to about 46.1 µM), most hits filed as activators; actives 0.063% (n = 410,000); AID 1347071, 2019; note: nearly all actives have a fitted effect of over 55% in size
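Yeast growth medium received pinned compounds, then yeast cells expressing toxic A-beta were added; plates incubated at 30 C for 48 hr. Growth read as absorbance at 600 nm, normalized to DMSO and equimolar FeCl3 plus clioquinol controls.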
FUS yeast rescue: qHTS for Suppressors of FUS Proteinopathy: Primary screen using FUS-linked yeast assay. Potency, µM (titrated, usually from 76.6 µM), usual class: activators. actives 0.24% (n = 390,000). S. cerevisiae FUS-expressing, growth rescue, OD600, 24 h; note: nearly all actives have a fitted effect of over 55% in size
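Yeast expressing FUS under galactose induction, OD 0.005 in 2% galactose medium; compounds in a dilution series, 24 h at 30C. Growth rescue by absorbance at 600 nm; CP55940 positive control, DMSO negative.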
TSG101-PTAP inh: qHTS Assay for Iinhibitors of HIV-1 Budding by Blocking the Interaction of PTAP/TSG101; AID 493005, 2010; Tumor susceptibility gene 101 protein (Homo sapiens), Q99816; Fluorescence polarization, FITC-PTAP peptide / Tsg101 binding; 340,000 tested, under 10 active; Potency, µM (highest dose often 115 µM), actives largely listed as inhibitors; active = well fitted inhibition curve with a large enough effect in the main read-out, with a control signal flat, not every such curve was filed as active; inconclusive = small, poorly fitted or top-dose-only effect, or effect the other way, or a change in a side signal; inactive = no such curve, though single readings can be large or run the other way
Target sequence (Q99816 whole entry, looked up): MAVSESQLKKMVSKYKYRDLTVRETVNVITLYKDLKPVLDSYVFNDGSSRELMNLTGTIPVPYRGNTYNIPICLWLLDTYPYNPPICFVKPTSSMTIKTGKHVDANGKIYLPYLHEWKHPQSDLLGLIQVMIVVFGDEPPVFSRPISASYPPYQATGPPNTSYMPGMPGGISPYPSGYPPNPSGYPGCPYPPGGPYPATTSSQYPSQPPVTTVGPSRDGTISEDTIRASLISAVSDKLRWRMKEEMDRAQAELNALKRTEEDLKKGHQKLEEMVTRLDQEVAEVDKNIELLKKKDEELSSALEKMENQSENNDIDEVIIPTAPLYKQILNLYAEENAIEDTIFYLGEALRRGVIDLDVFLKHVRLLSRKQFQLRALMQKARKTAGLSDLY
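Fluorescence polarization binding of Tsg101 binding domain (10 uM final) to FITC-labeled PTAP peptide (50 nM final) in HEPES pH 7.5 buffer with NaCl, Tween 20, EDTA, TCEP. Compounds added before peptide; binding 20 min at RT.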
Of the large screens only hits and unclear results are named; the others gave an inactive call. Hits are enriched below; roughly 2.1% of the tested compounds scored in any of these assays. Unless noted, calls come from the whole dose curve; as a rule, active = well fitted curve in the direction sought with a large enough effect; inconclusive = small, poorly fitted or top-dose-only effect, or another doubt; inactive = no such curve, though single readings can be large; an effect the other way counts as inactive or inconclusive.

Cc1nnc(SCCC(=O)Nc2nc(-c3ccccc3)ns2)s1	TDP43 rescue inconclusive (no result: aSyn rescue)
COc1ccccc1CNC(=O)CCC1N=C2c3ccccc3N=C(SCC(N)=O)N2C1=O (centres undefined)	FUS yeast rescue inconclusive (no result: aSyn rescue, TSG101-PTAP inh)
COc1ccccc1-c1nnc(-c2ccc(C)cc2)o1	none
COc1cccc(NC(=O)CSc2nc(O)c(C/C=C/c3ccccc3)c(=O)[nH]2)c1	FUS yeast rescue inconclusive (no result: aSyn rescue, TSG101-PTAP inh)
CCCCCCCCN1C(=O)[C@@H](CC(=O)N2CCCC2)C[C@@]2(C(=O)OC)C1=C[C@H](C(C)C)O[C@@H]2C1CC1	FUS yeast rescue 13µM (no result: aSyn rescue, TDP43 rescue, Abeta yeast res, TSG101-PTAP inh)
O=C1CN(C(=O)c2ccc(S(=O)(=O)N3CCCCC3)cc2)C(c2ccc(F)cc2)c2cc(Br)ccc2N1 (centres undefined)	FUS yeast rescue 17.8µM (no result: aSyn rescue, TSG101-PTAP inh)
Cc1ccc(CN2CC(C(=O)N3CCN(c4ccccc4Cl)CC3)CC2=O)cc1 (centres undefined)	TDP43 rescue 35µM
Cc1cccc(-c2noc(-c3cccnc3NCc3ccccc3Cl)n2)c1	none (no result: aSyn rescue, TSG101-PTAP inh)
Cc1cn(C)c(CC(=O)NCc2cccc(Cl)c2)c1C(=O)O	none (no result: aSyn rescue, TSG101-PTAP inh)
CCNC(=O)n1nccc1C(C)Oc1ccc(Cl)cc1 (centres undefined)	TDP43 rescue 11.2µM
CCNC(=O)n1nccc1C(C)Oc1cccc(C(F)(F)F)c1 (centres undefined)	TDP43 rescue 15.8µM
COc1ccc(C(=O)c2sc(Nc3ccccc3)nc2N)cc1	none
COc1ccc(C(=O)OCCN2CCN(C3CN(Cc4cn(Cc5cccc(F)c5)nn4)S(=O)(=O)C3)CC2)cc1OC (centres undefined)	none (no result: aSyn rescue, TDP43 rescue, Abeta yeast res, TSG101-PTAP inh)
CCc1cc(=O)oc2cc3oc(C)c(C)c3cc12	TDP43 rescue 3.55µM
COc1ccc(-c2cc(C(=O)N3CCCc4ccccc43)no2)cc1	TDP43 rescue 10µM (no result: FUS yeast rescue)
COc1cccc(CNc2ccc([N+](=O)[O-])cc2C)c1	TDP43 rescue 15.8µM
Cc1ccc(NC(=O)c2ccccc2F)cc1S(=O)(=O)N1CCCCCC1	TDP43 rescue 20µM
COc1ccc([C@@H]2[C@@H]3C(=O)N(C(C)(C)C)C(=O)[C@@H]3[C@]3(Cc4ccc(Cl)cc4)C(=O)N(c4cccc(Br)c4)C(=O)N23)cc1	none
Cc1cc(Cl)nc2nc(Cl)ccc12	none (no result: TDP43 rescue, Abeta yeast res, FUS yeast rescue, TSG101-PTAP inh)
Cc1csc2nc(-c3cccc(NC(=O)c4ccccc4Cl)c3)cn12	TDP43 rescue 20µM, FUS yeast rescue inconclusive (no result: TSG101-PTAP inh)
CC1CCCC(NC(=O)COC(=O)c2cccs2)C1C (centres undefined)	TDP43 rescue 11µM, Abeta yeast res inconclusive
O=C(CCCCCn1c(=S)[nH]c2ccccc2c1=O)NCc1ccc2c(c1)OCO2	TDP43 rescue 7.1µM
CC1(C(=O)NS(=O)(=O)c2ccccc2)CCN1C(=O)C1(c2ccc(Cl)cc2)CC1 (centres undefined)	TDP43 rescue inconclusive (no result: TSG101-PTAP inh)
Cc1cnc(C(=O)OC(C(=O)Nc2cc(C(F)(F)F)ccc2Cl)c2ccccc2)cn1 (centres undefined)	TDP43 rescue 18µM, Abeta yeast res inconclusive
Clc1ccc(-c2cc3ccccc3nc2N2CCCC2)cc1	none
CCCCc1nc(NCCNC(=O)c2ccccc2)c(C#N)c2c1CSC(C)(C)C2	TDP43 rescue 22µM
CCC(C)(C)c1ccc(Oc2cccc(C(=O)O)c2)cc1	aSyn rescue 0.891µM
O=C1C=C(c2cccc(CO)c2)C[C@@H](c2ccc(Cl)cc2)C1	TDP43 rescue 17.8µM
CCCC(=O)N1CCC1(C)C(=O)NS(=O)(=O)c1ccc(OC)cc1 (centres undefined)	none (no result: TSG101-PTAP inh)
